{
  "source": "PubChem BioAssay (EPA / NIEHS)",
  "note": "Calls of active or inactive are those of the source. How the source made its calls: active means hit-call score of the fitted dose curve at least 0.9, where 1 is the maximum; inactive means score below 0.9.",
  "data": [
    {"biological_target": "Myc proto-oncogene protein (Homo sapiens) (UniProt P01106)", "sequence (P01106 whole entry, looked up)": "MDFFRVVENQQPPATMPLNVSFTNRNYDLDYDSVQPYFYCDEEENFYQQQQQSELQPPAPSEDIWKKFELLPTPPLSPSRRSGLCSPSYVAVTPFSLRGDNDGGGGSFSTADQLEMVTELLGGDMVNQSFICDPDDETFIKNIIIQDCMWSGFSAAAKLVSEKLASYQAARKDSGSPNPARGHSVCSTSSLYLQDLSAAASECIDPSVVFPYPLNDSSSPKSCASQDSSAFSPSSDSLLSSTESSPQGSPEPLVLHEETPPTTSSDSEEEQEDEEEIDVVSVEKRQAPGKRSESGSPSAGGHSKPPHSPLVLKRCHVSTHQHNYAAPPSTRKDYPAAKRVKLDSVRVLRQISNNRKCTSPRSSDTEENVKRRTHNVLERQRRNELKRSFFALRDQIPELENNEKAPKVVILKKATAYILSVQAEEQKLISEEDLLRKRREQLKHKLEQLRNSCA", "assay": "ATG_Myc_CIS: Attagene CIS-FACTORIAL HepG2 Assay for human Myelocytomatosis (Myc) Proto-Oncogene Transcription Factor (AID 2282990)", "details": "HepG2, Attagene cis-reporter transcription factor activity; actives raise or lower the signal", "outline": "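HepG2 cells transiently transfected with multiple cis-promoter-driven reporter transcription units, so endogenous TF activity is read. After 24 h compound exposure, reporter mRNA was quantified by RT-PCR, 6-FAM labelling, HpaI digestion and capillary electrophoresis; bidirectional fit versus DMSO.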", "values": [
      {"smiles": "C=C(C)CCO", "outcome": "inactive"},
      {"smiles": "CC(=O)[C@H]1[C@H](C#N)C[C@H]2[C@@H]3CC=C4C[C@@H](O)CC[C@]4(C)[C@H]3CC[C@@]21C", "outcome": "inactive"},
      {"smiles": "CCCOC(=O)CCCCC(=O)OCCC", "outcome": "inactive"},
      {"smiles": "CNC(=S)NN", "outcome": "inactive"},
      {"smiles": "O=C(O)CCCC[C@@H]1SC[C@@H]2NC(=O)N[C@@H]21", "outcome": "inactive"},
      {"smiles": "CC(=O)OCC(=O)[C@@]12N=C(C)O[C@@H]1C[C@H]1[C@@H]3CCC4=CC(=O)C=C[C@]4(C)[C@H]3[C@@H](O)C[C@@]12C", "outcome": "inactive"},
      {"smiles": "Cc1ccc([N+](=O)[O-])cc1S(=O)(=O)O", "AC50": "165 µM (active)"},
      {"smiles": "CC=CC(=O)N(CC)c1ccccc1C", "outcome": "inactive"},
      {"smiles": "CN(C)CCCN(C)C", "outcome": "inactive"},
      {"smiles": "O=C(Nc1ccccc1)c1ccccc1O", "outcome": "inactive"},
      {"smiles": "CCCCCC/C=C/C=O", "outcome": "inactive"},
      {"smiles": "CC1(C)O[C@@H]2C[C@H]3[C@@H]4C[C@H](F)C5=CC(=O)CC[C@]5(C)[C@H]4[C@@H](O)C[C@]3(C)[C@]2(C(=O)CO)O1", "outcome": "inactive"},
      {"smiles": "O=C1CCCN1CCO", "outcome": "inactive"},
      {"smiles": "C=CC(C)(CCC=C(C)C)OC(=O)CC(C)C", "note": "(stereo not drawn)", "outcome": "inactive"},
      {"smiles": "CCCCCCCOC(=O)CCC", "outcome": "inactive"},
      {"smiles": "O=c1cc(-c2ccccc2)oc2ccccc12", "outcome": "inactive"},
      {"smiles": "O=C(c1ccccc1)c1ccc(O)c(O)c1O", "outcome": "inactive"},
      {"smiles": "CC(=O)NS(=O)(=O)c1ccc(N)cc1", "outcome": "inactive"},
      {"smiles": "C=C(C)C(=O)OCCO", "outcome": "inactive"},
      {"smiles": "C[C@]12CCC(=O)C=C1CC[C@@H]1[C@@H]2C(=O)C[C@@]2(C)[C@H]1CC[C@]2(O)C(=O)CO", "outcome": "inactive"},
      {"smiles": "COc1cc(NC(=O)CC(C)=O)c(OC)cc1Cl", "outcome": "inactive"},
      {"smiles": "O=c1[nH]nc(-c2ccc([N+](=O)[O-])o2)o1", "outcome": "inactive"},
      {"smiles": "Nc1ccc(N=Nc2ccccc2)c(N)n1", "outcome": "inactive"},
      {"smiles": "CC(C)(C)c1ccc(N)cc1", "outcome": "inactive"},
      {"smiles": "O=C1c2ccccc2C(=O)C1c1nc2ccccc2c(Br)c1O", "outcome": "inactive"},
      {"smiles": "c1ccc(-c2ccccn2)nc1", "outcome": "inactive"},
      {"smiles": "CC(=O)OCCC1CCCCC1", "outcome": "inactive"},
      {"smiles": "CCCCC/C=C\\CCC=O", "outcome": "inactive"},
      {"smiles": "CC(C)(C)C1CCCCC1=O", "note": "(stereo not drawn)", "outcome": "inactive"},
      {"smiles": "CC1(C)O[C@@H]2C[C@H]3[C@@H]4C[C@H](F)C5=CC(=O)C=C[C@]5(C)[C@@]4(F)[C@@H](O)C[C@]3(C)[C@]2(C(=O)CO)O1", "outcome": "inactive"},
      {"smiles": "CCOC(=O)Cc1cccc2ccccc12", "outcome": "inactive"},
      {"smiles": "CC(=O)OC1C2(C)CCC(C2)C1(C)C", "note": "(stereo not drawn)", "outcome": "inactive"},
      {"smiles": "C=C(C)c1cccc(C(C)(C)N=C=O)c1", "outcome": "inactive"}
    ]}
  ]
}
